From PubChem BioAssay AID624171 (National Center for Advancing Translational Sciences (NCATS), 2012)
Out of some 410,000 compounds screened, about 1,200 (0.29%) were called active. Inconclusive results (about 2%) are left out. This is one part of a sample in which actives are shown more often than they occur. Unmarked numbers belong to inactive results. The call rests on the fitted dose curve; in most records, active means well fitted activation curve with a large enough effect; inconclusive means small, poorly fitted or top-dose-only effect; inactive means flat fitted curve, though single readings scatter.

Experiment: qHTS of Nrf2 Activators; further: nearly all actives have a fitted effect of over 65% in size; on activation: % of control where 0% means no effect
Conditions: AREc32 ARE-luciferase reporter (MCF7-derived line), luminescence, 24 h; series mostly up to 46.1 µM; activation: at the top concentration
Description: Many diseases have some form of oxidative stress injury and ties to inflammation, causing a host of problems for the patient. The antioxidant response element (ARE) plays an important role in alleviating the harmful effects of oxidative stress. The antioxidant response element (ARE) is a transcriptional regulatory element involved in the activation of genes coding for a number of antioxidant proteins and detoxifying enzymes. These enzymes work in concert to protect tissues from oxidative insults and chemical toxicities in human hepatocytes and immune cells. The protective effects of ARE activation are primarily triggered through Nrf2 (NF-E2-related factor) binding to and activating AREs. It is known that Nrf2 controls the production of over 250 antioxidant and detoxification proteins (Hu et al., 2006), thereby protecting tissues by increasing cellular antioxidant content and suppressing inflammatory signaling pathways. The transcription factor Nrf2 is a central link between oxidative chemicals, such as phenolic antioxidants and electrophilic compounds, and the activation of ARE. Nrf2 levels are constitutively low as a consequence of its interaction with Keap1, which targets its degradation (Zipper and Mulcahy, 2002). Electrophiles react with key cysteine residues in Keap1, releasing Nrf2 and allowing its translocation to the nucleus. Once within the nucleus, Nrf2 complexes with coactivators such as p300, and binds to the AREs to induce gene transcription of cytoprotective enzymes, resulting in the prevention of toxicity. Activation of Nrf2 protects tissues by increasing cellular antioxidant content and suppressing inflammatory signaling pathways. Identifying novel and potent Nrf2 activators by using the AREc32 cell line to detect ARE activation by small molecules will lead to the identification and development of probes to study protective pathways in multiple tissues. These specific probes are essential to study the ARE pathway, and eventually to determine whether this pathway does activate genes that could protect against a host of diseases, including cardiovascular diseases, obesity, diabetes, Alzheimer's, and Parkinson's disease.
This project's aim is to identify novel and potent Nrf2 activators by using the AREc32 cell line to detect ARE activation by small molecules, which will lead to the identification and development of probes to study the ARE pathway.
NIH Chemical Genomics Center [NCGC]
NIH Molecular Libraries Probe Centers Network [MLPCN]
Assay Submitter (PI): Curtis Klaassen, University of Kansas Medical Center
5 uL of 1000 cells/well of AREc32_Fluc cells are seeded into 1536-well plate in OPTI-MEM medium with 5% FBS. The plates are incubated overnight at 37 deg C with 5% CO2. Then through pin tool transfer, 23 nL of compounds are added to each well before a 24 hr incubation at 37 deg C with 5% CO2. After the addition of 2.5 uL of Steady-Glo. the plates are kept at RT for 30 min, before they are read on the ViewLux.
Potency means the concentration at half of the fitted maximal effect.

SMILES | activation | Potency
Cc1cc(-c2ccccc2)n2nc(-c3ccccc3)cc2n1 | 12.8% | –
COc1ccc(-n2ccnc(NCCc3ccc(Cl)cc3)c2=O)cc1OC | 3.86% | –
CCCc1nc2c3ccccc3ccn2c1Cc1ccccc1C(F)(F)F | 10.7% | –
CCC1C/C(=C/c2cccs2)C(=O)/C(=C/c2cccs2)C1 (configuration not stated) | – | 5.62 µM (active)
COc1ccccc1CNC(=O)c1ccc(CS(=O)c2ccccc2Cl)o1 (configuration not stated) | 0.406% | –
COc1ccc(CCNC(=O)CCCn2c(=O)c3ccccc3n(Cc3ccc(F)cc3Cl)c2=O)cc1OC | -0.204% | –
COc1ccc(-c2nnc(SCC(=O)Nc3ccc(C(C)C)cc3)nc2-c2ccc(OC)c(OC)c2)cc1OC | 4.8% | –
Cc1ccc(NC(=O)CN2C(=O)C(c3ccc(F)cc3)=NC23CCCCCC3)c(C)c1 | -0.548% | –
O=C1OC(OC(=O)c2ccccc2Br)C(N2CCOCC2)=C1Cl (configuration not stated) | 5.07% | –
CN(C)c1ccc(NC(=O)c2ccncc2)c2ccccc12 | 0.419% | –
CCCNC(=O)CCC(=O)N1Cc2ccccc2Oc2ncccc21 | -0.631% | –
COC(=O)c1cccc(Cn2nnc3sc4c(c3c2=O)CCC(C(C)(C)C)C4)c1 (configuration not stated) | 0.258% | –
COc1cccc(C(c2c(O)cc(C)n(Cc3ccco3)c2=O)N2CCN(c3ccccc3)CC2)c1 (configuration not stated) | -0.424% | –
O=C(Nc1nnc(S(=O)(=O)N2CCCc3ccccc32)s1)c1cccc(F)c1 | 7.1% | –
O=[N+]([O-])c1ccc2oc(-c3cccc(O)c3)nc2c1 | – | 6.31 µM (active)
CCc1cccc(NC(=O)COC(=O)C2CCN(c3ccc(C(F)(F)F)cn3)CC2)c1 | -0.0951% | –
CCCCC1S/C(=N/N=C/c2cccs2)NC1=O (configuration not stated) | 2.71% [at 9.22 µM] | –
O=C(CN1C(=O)COc2ccc(S(=O)(=O)N3CCOCC3)cc21)N1CCN(c2cccc(Cl)c2)CC1 | -1.02% | –
C#CCSc1nnc(-c2sc3ccccc3c2Cl)o1 | – | 4.47 µM (active)
COC(=O)Cn1c(O)c(N=NC(=O)OC)c2ccccc21 | 4.09% | –
COc1ccc(S(=O)(=O)c2c(Nc3cccc(Cl)c3)sc(C(=O)c3ccccc3)c2N)cc1 | 5.95% | –
S=c1[nH]nc(-c2ccco2)n1/N=C/c1ccccc1 | – | 10 µM (active)
COc1ccc(/C=C/C(=O)c2cc(Br)ccc(=O)c2O)cc1 | – | 12.6 µM (active)

SMILES | activation | Potency
O=C1/C(=C\c2ccc(O)cc2)CCC1CNc1ccc(Cl)cc1 (configuration not stated) | – | 11.2 µM (active)
CCc1cc2c(cc3c(=O)n(CC(=O)NCCc4ccc(OC)c(OC)c4)ncn32)s1 | 0.25% | –
COc1c(Cl)cc(Cl)cc1C(=O)Nc1cccc2cccnc12 | 4.52% | –
CCOC(=O)c1ccc(CSc2nnc3cc(C)c4ccccc4n23)cc1 | 2.48% | –
CC(C)C(=O)Nc1nc2c(s1)CC(C(C)(C)C)CC2 (configuration not stated) | 8.99% | –
O=C(COc1ccccc1F)OCc1cc(=O)n2nc(C3CCCCC3)sc2n1 | 0.67% | –
Cc1n[nH]c(=O)n1-c1ccc(Oc2ccccc2)cc1 | -0.567% | –
CN(C)CCN=c1cc(-c2ccccc2)oc2ccc(Cl)cc12 | – | 11.2 µM (active)
CC(C)n1c(O)c(N=Nc2ccccn2)c2ccccc21 | – | 12.6 µM (active)
CCOC(=O)c1c(NC(C)=O)c2c3c(sc2n1Cc1c(C)cc(C)cc1C)CCCC3 | 7.04% | –
Cc1cc(C)nc(NS(=O)(=O)c2ccc(NC(=O)c3cc(=O)c4ccc(C)c(C)c4o3)cc2)n1 | -0.437% | –
Cc1ccc(Cc2c(-c3ccco3)nc3ccc(Cl)cn23)cc1 | – | 12.6 µM (active)
O=C(CSc1nc2ccc([N+](=O)[O-])cc2[nH]1)c1ccc(Cl)cc1 | – | 11.2 µM (active)
CCOc1ccc(CC(=O)NCCc2csc3nc(-c4ccccc4F)nn23)cc1 | 3.54% | –
CC1CCCCN1Cc1c(O)ccc2c(=O)c(-c3cccc(Cl)c3)c(C(F)(F)F)oc12 (configuration not stated) | 2.18% | –
COc1ccc(NC(=O)c2sc3nc(-c4cc5cccc(OC)c5oc4=O)[nH]c(=O)c3c2C)cc1 | -0.615% | –
O=C(CSc1c2c(nc3ccc(Cl)cc13)CCCC2)NCc1ccco1 | – | 11.2 µM (active)
O=S(=O)(c1ccc(F)cc1)N1CCN(Cc2ccccc2C(F)(F)F)CC1 | -0.452% | –
O=C(NCCc1csc(-c2ccc(C(F)(F)F)cc2)n1)C(=O)Nc1ccc(F)c(Cl)c1 | 0.286% | –
COc1ccccc1N1CCN(S(=O)(=O)CCNC(=O)COc2ccc(F)cc2)CC1 | 2.57% | –
CCCS(=O)(=O)c1c(Nc2ccccc2C)sc(C(=O)c2ccccc2)c1N | -0.703% | –
Cc1nc(-c2ccccc2)sc1-c1nc(-c2ccccc2)ncc1S(=O)(=O)c1ccccc1 | 0.0302% | –
COc1ccc(Br)cc1CN(C)CC(=O)Nc1cc([N+](=O)[O-])ccc1OC | 0.584% | –

SMILES | activation | Potency
COc1ccc(NC(=O)c2ccc3nc(C(C)C)oc3c2)cc1OC | 9.79% | –
CNc1ccc(-c2nc(-c3ccco3)no2)cc1[N+](=O)[O-] | – | 1.41 µM (active)
CCSc1nnc(-c2cc3c(s2)-c2ccccc2CC3)o1 | – | 12.6 µM (active)
CCCOc1ccc(-c2cccc(NS(=O)(=O)c3ccccc3)c2)nn1 | 5.26% | –
CCOc1ccc(CCNC(=O)c2ccc3c(c2)sc2nc(-c4ccc(F)cc4)cn23)cc1OCC | 3.06% | –
CCOc1cc(NC(=O)CCl)c(OCC)cc1NC(C)=O | – | 14.1 µM (active)
CCCNC(=O)C1CCC(Cn2c(=O)c3sccc3n(Cc3ccccc3F)c2=O)CC1 (configuration not stated) | -0.818% | –
Cc1ccc(-n2c3nc(=O)[nH]c(=O)c-3cc3c(Cl)cccc32)cc1 | 0.875% | –
CN(C)c1ccnc2sc(C(=O)c3ccccc3)c(N)c12 | – | 10 µM (active)
COc1ccc(Cl)cc1S(=O)(=O)N1CCC(c2ccncc2)CC1 | 3.31% | –
CN(C(=O)c1ccccc1)c1nccnc1C#N | -0.11% | –
COCc1c(C(=O)OCC(=O)Nc2ccc(OC(F)F)cc2)oc2ccccc12 | -0.783% | –
N/C(=N\OS(=O)(=O)c1cccc([N+](=O)[O-])c1)c1ccncc1 | -1.41% | –
Cc1nc(N)sc1-c1ccccc1 | 8.19% | –
Cc1cc(C(=O)NCCc2ccc(Cl)cc2)c(C)o1 | 0.668% | –
COc1ccc(C2NC(=O)N(C)C3=C2C(=O)N(c2ccc(C(=O)O)cc2)C3)cc1 (configuration not stated) | -0.886% | –
CN(C(=O)c1ccc2c(c1)N(Cc1cccc(Cl)c1)C(=O)c1ccccc1S2=O)C1CCCCC1 (configuration not stated) | -0.856% | –
CCOc1cccc(/C=C/c2ccc3ccccc3n2)c1OC(C)=O | -0.0343% | –
COc1ccc2oc(=O)c(-c3cn4c(n3)sc3cc(OC)ccc34)cc2c1 | 0.368% | –
CCn1c2ccccc2c2nnc(N3CCN(c4cc(C)ccc4C)CC3)nc21 | -0.21% | –
Cc1cc(NC(C)C)n2c(nc3ccccc32)c1C#N | -0.5% | –
